# Source: PubChem BioAssay AID493201 (National Center for Advancing Translational Sciences (NCATS), 2011)
# Inconclusive results are not listed. Where a call stands in place of a potency, no number is given. The source made the active and inactive calls. The call rests on the fitted dose curve; in most records, active means well fitted activation curve with a large enough effect; inconclusive means small, poorly fitted or top-dose-only effect; inactive means no such curve, though single readings can be large or run the other way.
# Test: qHTS Assay for Identifying a Potential Treatment of Ataxia-Telangiectasia: Secondary assay (no NCS) hit validation;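 further: phosphorylated KAP1 signal as a proxy for ATM-like kinase activity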
# Settings: A-T patient fibroblasts, AlphaLISA, no DNA damage added, 90 min; series mostly up to 76.9 µM
# Procedure, shortened: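 hTERT-immortalized A-T patient fibroblasts (F2112), 500 cells/well, exposed to compounds at up to 76.7 uM final without NCS at 37C. KAP-1 phosphorylation measured by AlphaLISA after lysis and 6 h detection at 25C.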
# Potency means the concentration at half of the fitted maximal effect.
row,Compound,Potency
1,Fc1ccc(C2=NOC(c3nnc(-c4ccccc4)o3)C2)cc1 (centres undefined),inactive
2,Cc1oc2c(c(C)cc3oc(=O)c(CC(=O)NCC(=O)NCC(=O)O)c(C)c32)c1C,3.28 µM (active)
3,CNC(=O)c1ccc(-c2cc3onc(-c4ccccc4)c3c(=O)n2C)cc1,18.4 µM (active)
4,CCOC(=O)C1CCN(C(=O)c2cc3cc(Cl)ccc3[nH]2)CC1,inactive
5,CCN(CC)c1ccc2cc(-c3nc4ccccc4[nH]3)c(=O)oc2c1,inactive
6,C(=N\Nc1ccccn1)/c1c[nH]c2ccccc12,inactive
7,Cc1ccc2c(c1)sc(=NC(=O)C1CC1)n2C,inactive
8,CCc1ccc(C2c3[nH]c4ccccc4c3CCN2C(=O)c2cc[n+]([O-])cc2)cc1 (centres undefined),inactive
9,CC12CCC(C(=O)NNc3ccc([N+](=O)[O-])cc3)(OC1=O)C2(C)C (centres undefined),inactive
10,COc1ccc(Oc2ncnc3c2oc2ccc(Br)cc23)cc1,inactive
11,COc1cc(/C=N/NC(=O)c2c(C)nc3ccc(Cl)cn23)cc(OC)c1OC,3.68 µM (active)
12,COc1ccc(-c2nn(C)c(=O)[nH]2)cc1,inactive
13,CCOC(=O)c1c(CSc2ccsc2)n(C)c2cc(Br)c(O)c(CN(C)C)c12,26 µM (active)
14,O=c1c(-c2ccc(Cl)cc2)c[nH]n1-c1ccccc1,inactive
15,O=C(CNCc1cccs1)Nc1ccc(OC(F)(F)F)cc1,inactive
16,Cc1nc(Nc2ccc(Cl)cc2)c2oc3ccccc3c2n1,inactive
17,N#C/C(=C/c1ccc(F)cc1)C(N)=S,inactive

row,Compound,Potency
1,CCOC(=O)Cn1c(-c2ccccc2)cc(SC)c(C#N)c1=O,inactive
2,CC(C)Nc1nc(Oc2ccc(=O)n(-c3ccccc3)n2)nc(N(C)C)n1,inactive
3,O=C(NCCCN1CCOCC1)c1ccc2c(c1)N(Cc1cccc(F)c1)C(=O)c1ccccc1S2,inactive
4,O=C1CN(C(=O)NCC(=O)N[C@H](C(=O)O)c2ccccc2)c2ccccc2N1,inactive
5,CC(=O)NNC(=O)CN1C(=O)/C(=C/c2ccccc2)SC1=S,inactive
6,O=c1c2cc(Br)ccc2nc(-c2ccccc2)n1O,inactive
7,CCS(=O)(=O)c1ccc(C(=O)Nc2ccccc2)c(Cl)c1Cl,32.8 µM (active)
8,O=C(CN1C(=O)c2cccc([N+](=O)[O-])c2C1=O)NCc1ccccc1,inactive
9,CCn1nc(C)c(/C=N/NC(=O)Cn2cncn2)c1C,inactive
10,CCC(=O)c1ccc2c(c1)OCCO2,inactive
11,Cc1ccc(-c2noc(CCC(=O)NC3CCN(Cc4ccccc4)CC3)n2)cc1,inactive
12,CSc1nc(SCC(=O)O)c2c3c(sc2n1)COC(C)(C)C3,inactive
13,CCCCn1c2c(c(=N)c3ccccc31)CCC2,inactive
14,CN(C)C(=O)CN(C)S(=O)(=O)c1ccc(Cl)cc1,inactive
15,COC(=O)c1ccncc1C(=O)Nc1ccc(Oc2ncc(C(F)(F)F)cc2Cl)cc1,inactive
16,CC1CCCC(C)N1CCCNC(=O)Cn1ncc2c3ccccc3n(C)c2c1=O (centres undefined),14.6 µM (active)
17,NC(=O)C1CCN(Cc2nc3cc(C(F)(F)F)ccc3c(=O)[nH]2)CC1,inactive
